In the library only some 8.9% were active in any assay of this set; here they are far more common.
D3 ag: agonists of human D3 dopamine receptor; 410,000 compounds, 0.58% hits; AID 652048; max activation, %; D3R DiscoveRx beta-arrestin cells, luminescence, 90 min; in the data active = max activation above about 30%; also: 0% is about no effect
Target sequence (P35462 whole entry, looked up): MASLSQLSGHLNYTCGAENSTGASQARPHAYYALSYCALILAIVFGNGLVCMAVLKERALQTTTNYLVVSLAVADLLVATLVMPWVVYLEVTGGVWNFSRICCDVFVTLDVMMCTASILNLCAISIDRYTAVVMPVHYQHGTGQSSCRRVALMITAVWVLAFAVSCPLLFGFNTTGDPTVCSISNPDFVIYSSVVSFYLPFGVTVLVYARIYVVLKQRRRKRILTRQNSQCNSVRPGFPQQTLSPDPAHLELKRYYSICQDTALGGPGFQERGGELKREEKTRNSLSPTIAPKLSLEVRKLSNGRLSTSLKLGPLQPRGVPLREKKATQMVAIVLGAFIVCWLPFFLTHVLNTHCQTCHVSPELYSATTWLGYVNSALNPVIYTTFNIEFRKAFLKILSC
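Agonist mode: compounds and dopamine controls were applied to plated cells for 90 min at 37 degrees C after an overnight attachment at 1500 cells/well. Luminescent read-out followed 30 - 60 minutes at room temperature with DiscoveRx detection reagent.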
MCF10A rereplic: induces DNA re-replication in MCF 10a normal breast cells. MCF 10A DNA re-replication, Hoechst nuclear intensity, 48 h. AID 624296. Potency, µM (doses to about 46.1 µM), without a hit: at the highest dose activity, positive = re-replication, usual class: activators. 350,000 compounds, 2.9% hits; also: potency is read from the fitted curve at half-maximal effect; % of control where 0% means no effect; nearly all actives have a fitted effect of over 50% in size
KB-3-1 cytotox: KB-3-1 parental cell cytotoxicity | AID 1347075 | Potency, µM (highest dose often 46.1 µM), actives largely listed as cytotoxic | 400,000 compounds, 1.4% hits | KB-3-1 viability, CellTiter-Glo ATP luminescence, 72 h; also: potency is read from the fitted curve at half-maximal effect; % is scaled to controls: 0 for no effect and ±100 for the full control effect; nearly all actives have a fitted effect of over 60% in size
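Cytotoxicity measured as CellTiter-Glo luminescence after 72 h at 37 C. Compound titrations were pinned onto drug-naive KB-3-1 parental adenocarcinoma cells grown in DMEM with 10% FBS, and normalized data fitted to concentration-response curves.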
KB-V1 cytotox: KB-V1 MDR subline cytotoxicity; Potency, µM (highest dose often 46.1 µM), hits mostly cytotoxic; KB-V1 MDR cells viability, CellTiter-Glo, 72 h; 400,000 compounds, 3.4% hits; AID 1347076; also: potency is read from the fitted curve at half-maximal effect; % is scaled to controls: 0 for no effect and ±100 for the full control effect; nearly all actives have a fitted effect of over 60% in size
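Luminescent ATP read-out (CellTiter-Glo, 10 min) measures survival of drug-selected KB-V1 MDR cells after 72 h, 37 degrees C compound exposure. Medium: phenol-red-free DMEM, 10% FBS. Values from fitted concentration-response curves.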
DRD3 antagonist: antagonists of human D3 dopamine receptor; D3R cells, DiscoveRx beta-arrestin luminescence, antagonist mode; stronger effect = lower value; max response, negative = inhibition, %; 360,000 compounds, 2.5% hits; in the data active = max response below about -50%; inconclusive = no clear call, values can overlap the other calls; also: % is scaled to controls: 0 for no effect and ±100 for the full control effect
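Cells expressing the human receptor were seeded at 1500 cells/well, incubated overnight at 37 degrees C in 5% CO2, then exposed to library compounds with dopamine controls for 90 minutes at 37 degrees C before luminescent detection.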
SW480 rereplic: induces DNA re-replication in SW480 colon adenocarcinoma cells | Potency, µM (series often up to 46.1 µM), without a hit: at the top dose re-replication activation, hits mostly activators | 340,000 compounds, 1.8% hits | AID 624297 | SW480 DNA re-replication, Hoechst DNA content imaging, 48 h; also: potency is read from the fitted curve at half-maximal effect; % of control where 0% means no effect; nearly all actives have a fitted effect of over 55% in size
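Compounds, transferred as 23 nL by pin tool, were incubated with cells for 48 hr; DNA content per nucleus was then quantified by Hoechst staining and fluorescence plate imaging.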
Starred values were filed as active, the others as inactive; i = inactive; ? = inconclusive; · = no result given; [ ] = remark or other dose. Unless noted, calls follow the shape of the dose curve; as a rule, active = well fitted curve in the direction sought with a large enough effect; inconclusive = small, poorly fitted or top-dose-only effect, or another doubt; inactive = no such curve, though single readings can be large; an effect the other way counts as inactive or inconclusive.

SMILES | D3 ag | MCF10A rereplic | KB-3-1 cytotox | KB-V1 cytotox | DRD3 antagonist | SW480 rereplic
COc1cc(/C=C/C(=O)OCC(=O)NCCc2ccc(S(N)(=O)=O)cc2)ccc1OCC#N | -5 | ? | i | i | 12 | 2.6µM*
CCOc1ccc(-c2cnc(NCc3ccc(OC)cc3OC)n2C)cc1 | -3 | · | i | i | · | ·
O=C(NCCc1ccc(F)cc1)C(=O)NCC(c1cccs1)S(=O)(=O)c1ccc(Cl)cc1 (stereo not drawn) | 3 | · | i | i | · | ·
CC(=O)NCCC(=O)N1CCCC(N2CCN(c3cccc(Cl)c3)CC2)C1 (stereo not drawn) | 1 | 17% | i | i | -6 | -3%
CC[C@]12c3[nH]c4ccc(OC)cc4c3CCN1C(=O)C(CC(=O)NCCCn1ccnc1)C[C@@H]2C(=O)N1CCN(C(=O)c2ccco2)CC1 (stereo partly drawn) | 28 | -4% | i | i | 38 | -9%
COc1ccc(C(=O)C[n+]2cccc3cc(Cl)ccc32)cc1 | · | · | ? | i | · | ·
O=C(Cc1cccs1)Nc1nnc(-c2ccccc2)s1 | -8 | 0.65µM* | i | i | -6 | -19%
COc1ccccc1N1CCN(/N=C(\C)c2ccccc2O)CC1 | 0 | 0% | i | i | 4 | 1%
COc1cc2[nH]c(=O)n(Cc3ccc(C(=O)NCc4ccccc4)cc3)c(=O)c2cc1OC | 5 | · | i | ? | · | ·
COc1ccc(/C=C2\CC/C(=C\c3ccc(OC)c(OC)c3)C2=O)cc1OC | 3 | ? | 18µM* | ? | 4 | ?
COc1cccc(/C=N/NC(=O)c2cnccn2)c1O | 5 | 5% | i | i | 3 | 5.2µM*
COc1cc(/C=C(/C#N)c2nc3ccccc3[nH]2)ccc1OCC(=O)Nc1ccccc1C(C)C | 2 | 2.9µM* | ? | ? | 4 | ?
CCOC(=O)c1ccc(N2C(=O)c3[nH]nc(-c4ccc(C)cc4)c3C2c2cccs2)cc1 (stereo not drawn) | 4 | · | ? | ? | · | ·
CCC(CC)C(=O)N1N=C(c2ccc(NS(C)(=O)=O)cc2)CC1c1ccc(C)cc1 (stereo not drawn) | 4 | 4% | i | 18µM* | -15 | -11%
CN(Cc1ccc(C(F)(F)F)cc1)C(=O)c1ccc(Oc2ccccc2)cc1 | 5 | 16µM* | ? | i | 2 | -2%
CCOC(=O)c1c(CC(C)C)csc1NC(=O)COC(=O)c1ccc(O)cc1 | 36* | 16% | i | ? | 25 | 2%
O=C1C=CC(=O)c2c(O)c(N3CCN(CCOCCO)CC3)c(Br)c(O)c21 | -18 | 3% | 5.2µM* | 4.1µM* | -95* | ?
COc1cc(NC(=O)CCC(=O)N2CCN(S(=O)(=O)c3ccc(C)cc3)CC2)cc(OC)c1 | -2 | 10% | i | 18µM* | -16 | 10%
COc1cc(NC(=O)Cc2c(C(=O)O)c(C)cn2C)cc(OC)c1 | -4 | · | i | ? | · | ·
CCCc1nc2c3ccccc3ccn2c1Cc1cccc(F)c1 | -5 | · | i | i | -90* | ·
CC(C)CCOc1ccc(-c2c(=O)n(OCc3ccc([N+](=O)[O-])cc3)c3ccccc3[n+]2[O-])cc1 | 11 | 1.8µM* | i | ? | -23 | ?
O=C(O)CC(CC(=O)O)c1ccc2c(c1)OCO2 | · | · | i | i | · | ·
Cn1nnnc1Sc1ncnc2scc(-c3ccc([N+](=O)[O-])cc3)c12 | · | 2.6µM* | ? | i | · | 21%
COc1cc(/C=C2\SC(=Nc3ccccc3)NC2=O)cc(Cl)c1O | -8 | 21µM* | i | i | ? | ?
COc1cccc(-c2cc3c(c4c2ccn4C)C2CCC3C2)c1 (stereo not drawn) | -2 | · | i | i | -22 | ·
SMILES | D3 ag | MCF10A rereplic | KB-3-1 cytotox | KB-V1 cytotox | DRD3 antagonist | SW480 rereplic
COc1ccccc1CNS(=O)(=O)CCNC1CC1 | 32* | 18% | i | i | -3 | -1%
COc1ccc(OC)c(-c2cc(C(=O)Nc3c(C)nn(Cc4ccccc4Cl)c3C)no2)c1 | 25 | 15% | ? | i | 3 | 11%
Cc1cc(C(=O)N/N=C/c2ccc(-c3cccc(Br)c3)o2)n[nH]1 | -8 | ? | i | i | -21 | 21µM*
COc1ccc(C2=NOC(C(=O)NCc3ccccn3)C2)cc1 (stereo not drawn) | 1 | 23% | i | ? | 5 | 9%
O=C1C=C(Nc2ccc(Cl)cc2)CC(c2ccc(Cl)cc2)C1 (stereo not drawn) | -13 | -13% | i | 23µM* | -22 | 3%
O=C1c2ccc(-c3nc4ccccc4o3)cc2C(=O)N1Cc1cccnc1 | 3 | 9.2µM* | i | i | -6 | ?
O=c1c2cc(NC(=S)N3CCC(N4CCCCC4)CC3)ccc2nc2n1CCCCC2 | -3 | 1% | i | i | 3 | 0%
Cc1cc(C)c(NC(=O)CN2C(=O)CCn3nc(-c4cccn4C)cc32)c(C)c1 | 1 | · | i | i | · | ·
CCOc1ccc(C(=O)COC(=O)c2c(-c3ccccc3)noc2C)cc1 | 10 | 6.5µM* | ? | ? | 4 | ?
CCOC(=O)N1CCC(NC(=O)c2cc(S(=O)(=O)N(CC)CC)ccc2F)CC1 | 2 | -13% | i | ? | 12 | 0.73µM*
C[C@]12c3[nH]c4ccc(Cl)cc4c3CCN1C(=O)[C@@H](CC(=O)NCc1ccco1)C[C@@H]2C(=O)N1CCCCC1 | -14 | 4% | i | i | ? | 13%
O=P(O)(O)OC(Cn1cncn1)(Cn1cncn1)c1ccc(F)cc1F | 6 | · | · | · | · | ·
CCN(c1ccccc1)S(=O)(=O)c1nnc(NC(=O)COc2ccccc2F)s1 | 5 | · | i | i | · | ·
Cc1ccc(S(=O)(=O)N(CC(=O)Nc2ccc3c(c2)OCO3)c2ccc(C)c(Cl)c2)cc1 | -18 | · | i | i | · | ·
CC(C)CC1NC(=S)N(Cc2ccccc2)C1=O (stereo not drawn) | 0 | ? | ? | 21µM* | 14 | ?
COC(=O)C1Cc2c([nH]c3ccccc23)C2CCC(=O)N12 (stereo not drawn) | 3 | · | i | i | 25 | ·
CNC(=S)NNC(=O)c1cccn(Cc2ccc(Cl)c(Cl)c2)c1=O | -18 | 4% | i | ? | -15 | 1%
CCOC(=O)N1CCC(NC(=O)c2cc(S(=O)(=O)N3CCOCC3)ccc2F)CC1 | 11 | -3% | i | i | 15 | -4%
CCC(=O)NC1CC(=O)N(c2ccc3c(c2)OCCO3)C1 (stereo not drawn) | -11 | · | · | · | · | ·
N#CCn1c2ccccc2c2nc3ccccc3nc21 | 7 | ? | i | i | 19 | ?
O=C(CN1CCN(Cc2ccc(Cl)cc2)CC1)N/N=C/C=C/c1ccccc1[N+](=O)[O-] | 1 | ? | 21µM* | i | -12 | 18%
CC(NC(=O)c1ccc2c(c1)CCN2S(=O)(=O)c1ccccc1)c1ccccc1 (stereo not drawn) | 3 | · | i | i | · | ·

High-throughput results deposited in PubChem BioAssay by National Center for Advancing Translational Sciences (NCATS).
